From PubChem BioAssay AID436 (Emory University Molecular Libraries Screening Center, 2006)
Screen size: about 72,000 compounds; about 350 (0.49%) were called active. This is one part of a sample in which actives are shown more often than they occur.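 Rule for the calls: active = activity remaining at or below 50% of control, provided the compound also passes the data quality filters; inactive = the rest, including low values that fail the filters.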

biological target: Ubiquitin carboxyl-terminal hydrolase BAP1 (Homo sapiens) (UniProt Q92560); test: BAP1 ubiquitin hydrolase activity blockers – biochemical, Ub-AMC fluorescence, kinetic, primary screen (AID 436); conditions: recombinant BAP1, Ub-AMC hydrolysis fluorescence kinetic; at 20 µM; stronger effect = lower value;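 note: 100% = DMSO wells rate and 0% = substrate alone blank rate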
Sequence (Q92560 whole entry, looked up): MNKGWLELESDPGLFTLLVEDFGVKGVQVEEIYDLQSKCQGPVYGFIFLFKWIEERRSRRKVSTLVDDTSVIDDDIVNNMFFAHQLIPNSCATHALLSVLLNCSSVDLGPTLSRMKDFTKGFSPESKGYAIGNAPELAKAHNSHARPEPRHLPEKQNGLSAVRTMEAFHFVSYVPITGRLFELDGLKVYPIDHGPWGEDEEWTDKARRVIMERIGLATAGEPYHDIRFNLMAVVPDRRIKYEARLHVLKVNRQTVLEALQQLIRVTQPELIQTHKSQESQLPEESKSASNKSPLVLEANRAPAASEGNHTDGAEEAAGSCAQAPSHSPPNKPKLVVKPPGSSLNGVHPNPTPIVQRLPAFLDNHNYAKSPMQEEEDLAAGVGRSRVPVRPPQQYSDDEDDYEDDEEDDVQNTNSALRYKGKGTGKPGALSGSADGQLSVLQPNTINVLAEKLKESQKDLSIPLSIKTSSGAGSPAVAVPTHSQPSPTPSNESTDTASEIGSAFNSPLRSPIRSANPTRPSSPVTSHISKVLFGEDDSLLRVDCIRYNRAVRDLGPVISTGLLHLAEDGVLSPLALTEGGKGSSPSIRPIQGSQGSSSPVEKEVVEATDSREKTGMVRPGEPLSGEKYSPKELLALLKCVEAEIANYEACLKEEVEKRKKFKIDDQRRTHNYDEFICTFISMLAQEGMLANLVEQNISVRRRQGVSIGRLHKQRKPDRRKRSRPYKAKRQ

Structure (SMILES) | activity remaining (% of control)
CC(C)(C)c1ccc(OCC(O)CN2CCN(c3ccccc3F)CC2)cc1 (centres undefined) | 152% (inactive)
Cn1c(SCC(=O)c2ccc(Cl)cc2)nc2c1c(=O)[nH]c(=O)n2C | 112% (inactive)
Cc1nc(-c2ccc(NC(=O)c3cccc(Br)c3)cc2)cs1 | 162% (inactive)
CCn1c(N2CCCC2)nc2c1c(=O)n(C)c(=O)n2C | 117% (inactive)
COc1ccc(C(=O)n2nnc3ccccc32)cc1 | 95.3% (inactive)
O=C(Cn1c(=O)sc2ccccc21)Nc1nc2c(s1)CCCC2 | 79.8% (inactive)
COc1ccc(-n2nc3c(c2NC(=O)Cc2ccccc2)CSC3)cc1 | 73.5% (inactive)
CCCOC(=O)c1cccc(NC(=O)COc2cccc(Cl)c2)c1 | 91.3% (inactive)
CCC(=O)OCC1OC(n2ccc(=O)[nH]c2=O)CC1OC(=O)CC (centres undefined) | 130% (inactive)
Cc1c(N=Cc2cc(Br)ccc2O)c(=O)n(-c2ccccc2)n1C | 106% (inactive)
O=c1oc2ccccc2cc1-c1nnc(-c2ccccc2)o1 | 380% (inactive)
O=C(Nc1cccc(-c2nc3ccccc3o2)c1)C1CCCCC1 | 79.6% (inactive)
COc1ccc(C2CC(c3c(-c4ccccc4)c4cc(Br)ccc4[nH]c3=O)=NN2C(=O)c2ccncc2)cc1 (centres undefined) | 97.8% (inactive)
CC(=O)CCN1C(=O)C(=O)c2ccccc21 | 83.2% (inactive)
O=S(=O)(c1cccc(S(=O)(=O)N2CCC(n3nnc4ccccc43)CC2)c1)N1CCCCC1 | 42.6% (active)
CCOC(=O)C(C(=O)OCC)n1ccc(=O)[nH]c1=O | 71.2% (inactive)
O=C1CC(Nc2ccc3ccccc3c2)C(=O)N1c1ccccc1 (centres undefined) | 163% (inactive)
COc1cccc(NC(=O)c2ccc(N(Cc3ccccc3)S(C)(=O)=O)cc2)c1 | 89.5% (inactive)
N#CCSc1nc2ccccc2c(=O)n1-c1ccccc1 | 109% (inactive)
COc1ccc(NC(=O)c2cc3ccccc3oc2=O)cc1Cl | 75.5% (inactive)
Nc1nnc(-c2ccccc2SCc2ccc(F)cc2)s1 | 68.2% (inactive)
Cc1cc(C)nc(NS(=O)(=O)c2ccc(NC(=O)c3ccc(F)cc3)cc2)n1 | 67.2% (inactive)
CC(C)C(=O)N1c2ccccc2NC2=C(C(=O)CC(c3ccccc3)C2)C1c1ccc(F)cc1 (centres undefined) | 63.6% (inactive)
CCOC(=O)C(=O)N1c2ccccc2C(C)(c2ccccc2)CC1(C)C (centres undefined) | 108% (inactive)

Structure (SMILES) | activity remaining (% of control)
CC1=C(C(=O)OCc2ccccc2)C(c2ccccc2I)NC(=O)N1C (centres undefined) | 104% (inactive)
N#Cc1cccc2c1-c1ccc([N+](=O)[O-])cc1C2=O | 96.3% (inactive)
CCOC(=O)c1sc(NC(=O)c2cc(Cl)ccc2[N+](=O)[O-])nc1C | 56.8% (inactive)
CCCCNC(=O)c1c[nH]c2ccc(S(=O)(=O)Nc3ccc(OCC)cc3)cc2c1=O | 32.9% (active)
O=C(Cc1cccc2ccccc12)Nc1ccccc1-c1nc2ccccc2s1 | 75.2% (inactive)
O=C(OCCN1C(=O)c2ccccc2C1=O)c1ccc([N+](=O)[O-])cc1 | 90.6% (inactive)
COc1ccc(C(=O)Nc2ccc3oc(-c4ccc(C)cc4)nc3c2)cc1[N+](=O)[O-] | 77% (inactive)
O=C(CC(=O)Nc1ccc2c(c1)Cc1cc([N+](=O)[O-])ccc1-2)Nc1ccc2c(c1)Cc1cc([N+](=O)[O-])ccc1-2 | 74% (inactive)
O=C(Nc1nnc(CCS(=O)(=O)c2ccc3ccccc3c2)s1)c1ccc(F)cc1 | 64.8% (inactive)
O=C(O)CCCC(=O)NC1=NCCS1 | 91.1% (inactive)
CC(C)c1ccc2c(c1)c(SC(C)(C)C)c(CC(C)(C)C(=O)O)n2Cc1ccc(Cl)cc1 | 17.2% (active)
CC(C)(C)c1ccc(C(=O)Nc2nnc(Cc3ccc(F)cc3)s2)cc1 | 75.1% (inactive)
NC(=O)c1ccccc1NC(=O)COc1ccc([N+](=O)[O-])cc1 | 138% (inactive)
COc1ccc(C(=O)Nc2c[nH]c(=O)[nH]c2=O)cc1OC | 54.8% (inactive)
O=C1c2ccccc2-c2onc3c(N4CCCC4)ccc1c23 | 60.4% (inactive)
Cc1c(Cc2ccccc2)c(=O)oc2c(C)c(OC(C)C)ccc12 | 64.3% (inactive)
Cc1nnc2sc(-c3ccco3)nn12 | 63.2% (inactive)
Cn1c(C(C)(O)C(O)(c2ccccc2)c2ccccc2)nc2ccccc21 (centres undefined) | 90.5% (inactive)
Cc1ccc(C=Cc2ccncc2)cc1 | 139% (inactive)
COc1ccc(NC(=O)c2sc(-c3ccccc3)nc2C)cc1 | 117% (inactive)
CCOC(=O)c1c(C)oc2ccc(N(C(=O)c3ccccc3)S(=O)(=O)c3ccc(Cl)c([N+](=O)[O-])c3)cc12 | 71% (inactive)
CCCCOc1ccc(C(=O)Nc2nc3ccc4nc(C)sc4c3s2)cc1 | 167% (inactive)
CCCOc1ccc(C(=O)Nc2c(C)ccc3nsnc23)cc1 | 203% (inactive)
CC(=O)NC(=O)c1cc2cc(Cl)ccc2oc1=Nc1ccc(C#N)cc1 | 84.2% (inactive)

Structure (SMILES) | activity remaining (% of control)
Cc1cc(Br)ccc1N1C(=O)C2CCCCC2C1=O (centres undefined) | 93.8% (inactive)
O=C1NCCCC1C1=NC(CO)(CO)CO1 (centres undefined) | 82.8% (inactive)
CCN(CC)c1ccc2cc(-c3nc4ccc(Cl)cc4[nH]3)c(=O)oc2c1 | 278% (inactive)
CC(=O)NC12CC3CC(C1)CC(c1ccc([N+](=O)[O-])cc1)(C3)C2 | 70.3% (inactive)
Cc1cc(O)c2c(=O)c(-c3csc(C)n3)c(C(F)(F)F)oc2c1 | 130% (inactive)
Cc1ccc(S(=O)(=O)CCc2nnc(NC(=O)c3ccc(C(C)(C)C)cc3)s2)cc1 | 50.6% (inactive)
FC(F)(F)c1nnc2sc(-c3ccco3)nn12 | 92.7% (inactive)
CNc1nonc1C(=O)O | 154% (inactive)
Cc1cccc(C(C)C)c1NC(=O)c1ccco1 | 233% (inactive)
O=C(Nc1ccc(-c2cn3ccccc3n2)cc1)c1ccc(Br)cc1 | 63.1% (inactive)
O=c1[nH]c2cc(Cl)ccc2c(-c2ccccc2)c1Sc1ncn[nH]1 | 98.9% (inactive)
Cc1ccc(S(=O)(=O)Nc2cccc(F)c2)cc1C(=O)O | 98.5% (inactive)
COc1cc(-c2nnc(SCC(=O)c3ccc(Cl)cc3)o2)cc(OC)c1OC | 135% (inactive)
CCOc1ccc(CN(Cc2ccco2)C(c2cccs2)c2nnnn2C(C)(C)C)cc1 (centres undefined) | 36.6% (active)
O=C(Nc1nc2c(s1)C(=O)CCC2)c1ccccc1Cl | 51.9% (inactive)
CCOC(=O)c1ccc2nc(C34CC5CC(CC(C5)C3)C4)ccc2c1 | 126% (inactive)
Cc1cc(C)cc(NC(=O)CCN2C(=O)c3ccccc3C2=O)c1 | 49.9% (inactive)
COc1ccc(C(=O)Nc2nc3c(ccc4ccccc43)s2)c(OC)c1 | 480% (inactive)
COc1ccc(OC)c(NC(=O)c2cc(Cl)ccc2[N+](=O)[O-])c1 | 90.2% (inactive)
COc1cc(C(=O)Nc2ccc(Cl)cc2[N+](=O)[O-])cc(OC)c1OC | 87.7% (inactive)
O=C(Nc1cccnc1)c1ccc(Cl)c([N+](=O)[O-])c1 | 66% (inactive)
COC(=O)C1=C(C)Nc2nnnn2C1c1ccccc1 (centres undefined) | 171% (inactive)
COc1cccc(NS(=O)(=O)c2ccc3[nH]cc(C(=O)NCCCOC(C)C)c(=O)c3c2)c1 | 79.5% (inactive)
C=CCn1c2ccccc2c2nnc(SC(CC)C(=O)Nc3nc(C)c(C(=O)OCC)s3)nc21 (centres undefined) | 42% (active)

Structure (SMILES) | activity remaining (% of control)
CC(C)(C)n1nnnc1C(c1cccs1)N(Cc1cccnc1)CC1CCCO1 (centres undefined) | 80.9% (inactive)
COc1ccc(CCNC(=O)c2cccc([N+](=O)[O-])c2C)cc1 | 86.2% (inactive)
O=[N+]([O-])c1ccc(C=Nc2nc3c(s2)CCCC3)cc1 | 113% (inactive)
Cn1c(=N)n(CC(O)c2cccs2)c2ccccc21 (centres undefined) | 85.6% (inactive)
NC(=O)c1c(NC(=O)c2ccc(Oc3ccccc3)cc2)sc2c1CCCCC2 | 77.2% (inactive)
CCCCOC(=O)C1=C(C)NC2=C(C(=O)CCC2)C1c1ccc(OCC)c(OC)c1 (centres undefined) | 72.5% (inactive)
Cc1cccc2cc(CN(Cc3ccc4c(c3)OCO4)Cc3nnnn3C3CCCC3)c(=O)[nH]c12 | 53.1% (inactive)
O=C1CSC(c2ccc([N+](=O)[O-])cc2)N1c1ccc(Br)cc1 (centres undefined) | 83.1% (inactive)
CCOC(=O)c1c(N=c2oc3ccccc3cc2C(=O)Nc2ccc(F)cc2)sc(C)c1C | 63.1% (inactive)
CCOC(=O)c1sc(NC(=O)C(CC)Sc2nccn2C)nc1C (centres undefined) | 90.3% (inactive)
Cn1c(=O)[nH]c(=O)c2c1nc(N1CCOCC1)n2CCO | 159% (inactive)
N#Cc1c(/N=C/N2CCCC2)oc(-c2ccccc2)c1-c1ccccc1 | 41.5% (active)
CCC(C)(C)n1nnnc1C(c1cccs1)N1CCN(Cc2ccccc2)CC1 (centres undefined) | 85.8% (inactive)
COc1ccc(-n2nc3cc(C)c(NC(=O)c4ccc(Br)o4)cc3n2)cc1 | 63% (inactive)
COC(=O)C1=C(C)NC2=C(C(=O)CC(C)(C)C2)C1c1cccc(O)c1 (centres undefined) | 58.1% (inactive)
Fc1ccc(-c2ccc(-c3nn4c(-c5ccco5)nnc4s3)o2)cc1 | 49.1% (active)
COc1ccc(C(=O)Nc2cccc(C)n2)cc1[N+](=O)[O-] | 80.8% (inactive)
Cc1ccc2nc(NC(=O)c3ccccc3[N+](=O)[O-])sc2c1 | 91.2% (inactive)
C[n+]1ccccc1C=Cc1ccccc1 | 120% (inactive)
Cc1nc2sc3ccccc3c2s1 | 122% (inactive)
Clc1ccc2[nH]c3ccccc3c2c1 | 65% (inactive)
CCOc1c([N+](=O)[O-])c(=O)oc2ccccc12 | 111% (inactive)
